Compound activity deposited in PubChem by National Center for Advancing Translational Sciences (NCATS).
TRb SRC2 PPI: disrupts binding of human TR beta to SRC2; Potency, µM (top dose mostly 106 µM), inactives show at the highest dose activity change, negative = inhibition, actives largely listed as inhibitors; 280,000 tested, 0.065% active; TRbeta-SRC2 peptide binding, fluorescence polarization; receptor liganded with 1 µM T3;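 note: plate controls were bound peptide for no effect and peptide without receptor for full effect; nearly all actives have a fitted effect of over 50% in size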
Target sequence (P10828 whole entry, looked up): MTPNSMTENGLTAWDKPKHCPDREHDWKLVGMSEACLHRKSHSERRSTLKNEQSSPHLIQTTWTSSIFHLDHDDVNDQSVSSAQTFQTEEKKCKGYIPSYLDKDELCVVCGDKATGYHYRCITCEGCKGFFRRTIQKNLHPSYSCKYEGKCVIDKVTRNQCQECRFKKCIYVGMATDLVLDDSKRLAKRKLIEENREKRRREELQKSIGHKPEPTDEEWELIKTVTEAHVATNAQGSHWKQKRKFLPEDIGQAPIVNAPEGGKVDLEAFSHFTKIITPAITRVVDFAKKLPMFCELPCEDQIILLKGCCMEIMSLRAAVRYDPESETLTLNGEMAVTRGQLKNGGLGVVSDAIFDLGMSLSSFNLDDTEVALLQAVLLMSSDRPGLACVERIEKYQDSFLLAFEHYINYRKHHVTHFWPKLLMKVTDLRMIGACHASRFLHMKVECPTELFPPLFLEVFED
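Human TRb ligand-binding domain (0.6 uM) is mixed with 20 nM Texas Red SRC2 peptide and 1 uM T3; after compound addition and 5 hr at ambient temperature, polarization is measured and normalized to unbound and bound controls.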
Tau ThT inhib: tau fibrillization inhibition (ThT binding). Potency, µM (titrated, usually from 57.4 µM), inactives show at the highest dose activity, negative = inhibition, actives largely listed as inhibitors. recombinant tau K18 P301L, heparin-induced fibrillization, ThT fluorescence. 270,000 tested, 2.1% active; note: nearly all actives have a fitted effect of over 55% in size
Target sequence (P10636 561-689 P618L limits assumed): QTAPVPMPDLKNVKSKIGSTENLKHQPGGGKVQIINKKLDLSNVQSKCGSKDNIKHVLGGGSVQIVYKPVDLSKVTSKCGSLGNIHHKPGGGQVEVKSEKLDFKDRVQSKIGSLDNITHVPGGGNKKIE
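Aggregation was driven by heparin (20 uM final) acting on recombinant tau […] bearing P301L in 100 mM sodium acetate pH 7; fibrils were detected with Thioflavin T.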
Tau fluor counter: counter-screen for tau fibril formation inhibitors | 280,000 tested, 0.93% active | Potency, µM (titrated, usually from 57.7 µM), for the others: at the top dose activity change, negative = decrease | tau K18 P301L Alexa594 fluorescence, heparin fibrillization; note: nearly all actives have a fitted effect of over 55% in size
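Human tau K18 P301L (15 uM unlabeled, 0.24 uM Alexa 594-labeled) in 100 mM sodium acetate pH 7 with 20 uM heparin, 6 hr at 37 C. ThT 30 uM added, 1 hr ambient; Alexa 594 FP and total fluorescence read at 555/632 nm.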
Tau FP inhib: inhibitors of human tau fibril formation. AID 1468. K18 P301L tau heparin fibrillization, Alexa594 FP, 6 h. 280,000 tested, 0.39% active. Potency, µM (titrated, usually from 57.7 µM), inactives show top-dose activity, negative = inhibition, hits mostly inhibitors; note: nearly all actives have a fitted effect of over 55% in size
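Steps: dispense K18 P301L tau (15 uM plus 0.24 uM Alexa 594 tracer, final) in pH 7 sodium acetate; add compound; add heparin (20 uM final); incubate 6 hr, 37 C; add ThT (30 uM final); after 1 hr ambient, read FP.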
TR SRC2 fluor cs: alters Texas Red total fluorescence, flagging assay interference. TRb/SRC2 Texas Red total fluorescence interference. Potency, µM (series often up to 106 µM), inactives show at the top dose fluorescence change, negative = quenching. 280,000 tested, 0.29% active; active = well fitted curve in either direction with a large enough effect; inconclusive = small, poorly fitted or top-dose-only effect
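Flags fluorescent or light-absorbing compounds by total fluorescence, S + 2P, at 555 nm excitation and 632 nm emission. Mixture: 20 nM Texas Red SRC2 peptide, 0.6 uM human TRb LBD, 1 uM T3, 5% DMSO; compound exposure 5 h at ambient temperature.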
GoLoco inh red: blocks human Gai1 binding to RGS12 GoLoco peptide, red readout. 230,000 tested, 0.44% active. Gai1:RGS12 GoLoco peptide FP, rhodamine, 10 min. AID 880. P63096. Potency, µM (top dose mostly 61.6 µM), for the others: at the top dose activity, negative = inhibition, usual class: inhibitors; active = well fitted inhibition curve with a large enough effect, not every such curve was filed as active; inactive = no such curve, though single readings can be large or run the other way; note: nearly all actives have a fitted effect of over 30% in size
* hit, by the source's call; ? = inconclusive; . = not tested or not shown; [ ] = dose if it differs, or a comment. A selection: hits, their analogues and other compounds. The true share with any hit is near 3.1%. Unless noted, calls come from the whole dose curve; as a rule, active = well fitted curve in the direction sought with a large enough effect; inconclusive = small, poorly fitted or top-dose-only effect, or another doubt; inactive = no such curve, though single readings can be large; an effect the other way counts as inactive or inconclusive. Unless noted, % is set by controls: 0 for no effect and ±100 for the full control effect; potency is the fitted concentration of half-maximal effect.

SMILES	TRb SRC2 PPI	Tau ThT inhib	Tau fluor counter	Tau FP inhib	TR SRC2 fluor cs	GoLoco inh red
CCN(CC)c1ccc(NC(=O)/C=C\c2ccccc2Cl)cc1	2%	4µM*	8.9µM*[quencher]	23%	-2%	-35%
NC(=O)N1OCC2COc3ccc4ccccc4c3C21 (stereo not drawn)	-13%	-10%	-12%	-1%	0%	-3%
Cc1ccc(O)c(N)c1	2%	.	.	.	-1%	0%
COc1ccc(NC(=O)c2c(Nc3ccccc3)sc(C(=O)c3ccc(F)cc3)c2N)cc1	-17%	11µM*	?	3%	-1%	-12%
Cc1ccc(-c2nc(SCC(=O)Nc3cc(S(=O)(=O)N4CCCCC4)ccc3Cl)n[nH]2)cc1	4%	1%	?	22µM*	-2%	13%
CCOC(=O)C1=C(CSc2nc3c(cc2C#N)CN(C)CC3)OC(N)=C(C#N)C1c1ccc(F)cc1 (stereo not drawn)	-26%	16µM*	?	?	2%	96%
CC(=O)c1cccc(NC(=O)NC(C)c2ccncc2)c1 (stereo not drawn)	2%	-4%	-2%	-2%	-3%	11%
CCC(C)C(=O)Nc1nc(C)c(-c2csc(Nc3ccccc3OC)n2)s1 (stereo not drawn)	4%	?	13µM*[quencher]	16%	1%	9%
Oc1c(C=Nc2ccc(Cl)cn2)sc2ccccc12	4%	?	-14%	5%	0%	13%
Oc1ccc(Cl)cc1C1=NNC(c2cccs2)C1 (stereo not drawn)	-3%	?	?	-13%	-4%	138%
COc1ccc(CNc2nc(-c3ccco3)nn2C(=O)CC(C)C)cc1	-13%	-13%	-21%	-11%	79µM*[quencher]	.
COc1cc(NC(=O)CN2CCN(c3ccc(F)cc3)CC2)cc(OC)c1	-4%	5%	-9%	4%	-3%	.
CC(=O)N1CC[n+]2c(-c3ccc(Cl)cc3)csc21	-3%	28µM*	-25%	?	-2%	-8%
Cc1ccc(Nc2ccccc2)cc1	-23%	11%	6%	1%	-1%	-17%
CCOC(=O)C1=C(C)N(c2ccccc2)C(=O)/C1=C\c1cccs1	-1%	?	-20%	-11%	0%	6%
Oc1ccccc1Nc1nc(NCc2ccccc2)c2ccccc2n1	7%	-19%	16µM*[quencher]	9%	-13%	0%
CC(C)(C)C(=O)NC(c1ccc(Cl)cc1)[C@]1(C)C[C@H]1C1CCCCC1 (stereo partly drawn)	-1%	-17%	-9%	5%	-16%	7%
CC(=O)C1=C(C)NC(=O)NC1c1ccc(Cl)cc1 (stereo not drawn)	3%	9%	12%	2%	0%	5%
Cc1cccc(CNC(=O)C2CCN(c3nn4cc(-c5ccc(F)cc5)nc4s3)CC2)c1	2%	-10%	5%	-2%	5%	.
C=C(C)COc1ccc(-c2[nH]ncc2Oc2ccc(OC)cc2)c(O)c1	0%	?	7.9µM*[quencher]	?	-2%	6%
COc1ccc(CNC(=O)CSc2nnnn2-c2ccccc2)cc1	-8%	6%	2%	-1%	1%	-4%
COC1=C/C(=C/c2c(N)n3c(nc2=O)sc2cc(S(C)(=O)=O)ccc23)C=CC1=O	1%	?	-19%	7%	-11%	-16%
COc1ccc(OC)c(CCNC(=O)CC2Oc3ccccc3NC2=O)c1 (stereo not drawn)	-10%	-19%	-15%	-8%	-2%	-11%
CCCCCOc1ccc(/C=C/C(=O)Nc2sc(C(C)=O)c(C)c2C(=O)OCC)cc1OC	-6%	-2%	-2%	2%	2%	.
Cn1c(=Nc2ccc(N3CCOCC3)cc2)ccc2ccccc21	-4%	-15%	-5%	-5%	-2%	0.32µM*
SMILES	TRb SRC2 PPI	Tau ThT inhib	Tau fluor counter	Tau FP inhib	TR SRC2 fluor cs	GoLoco inh red
CCCCCc1ccc(OCCOCCn2c[n+](C)c3ccccc32)c(CCCCC)c1	3%	?	-9%	7%	0%	10%
CN(C)c1ccc(C(=O)OCC(=O)N2CCOCC2)cc1	3%	1%	-3%	7%	3%	-9%
CCN1/C(=C/c2cc[n+](C)cc2)C=Cc2cc(C)ccc21	2%	8.9µM*	11%	-5%	-4%	53%
Cc1ccccc1NC(=O)Nc1ccc2nc(N3CCN(C)CC3)cc(C)c2c1	-2%	?	14µM*[quencher]	?	-3%	.
COc1cc2c3c(c1)/C(=C1/SC(NC(C)=O)=NC1=O)C(=O)N3C(C)(C)C=C2C	-4%	16µM*	14µM*[quencher]	?	-5%	2%
CN1CCS/C1=C/C=C1/SC(=S)N(Cc2ccccc2)C1=O	5%	12%	8%	6%	0%	-2%
COc1ccc(CC(=O)Nc2ccc(S(=O)(=O)Nc3cc(C)on3)cc2)cc1OC	-4%	-17%	-13%	-14%	0%	.
CC1=CC2=C(OC1N(C)C)c1cccc3cccc(c13)C2=O (stereo not drawn)	40µM*	20µM*	-29%	?	21%	18µM*
CCOCCOC(=O)c1ccc(NC(=O)/C=C/c2ccc(OC)c(OC)c2)cc1	-17%[53 µM]	13%	-22%	?	0.89µM*[quencher]	.
CCC1=NN2C(=N)/C(=C\c3ccc(SCc4ccco4)o3)C(=O)N=C2S1	28%	10µM*	-29%	6%	?	182%
CN(C)c1ccc(N=Cc2nc(-c3ccccc3)oc2OC(=O)c2cccc(Br)c2)cc1	-5%	10µM*	-27%	?	-3%	13%
Oc1ccc(/C=N/n2c(-c3ccco3)csc2=Nc2cccnc2)c(O)c1	-5%	?	?	-2%	-4%	11%
CCOC(=O)C(Cc1ccccc1)NC(=O)Cn1nnc(-c2ccccc2)n1 (stereo not drawn)	-4%	-3%	-12%	11%	0%	-2%
COc1cc(NC(=S)N2CCN(CCO)CC2)c(OC)cc1Cl	2%	-3%	6%	-1%	-1%	9%
O=C(/C=C/c1ccccc1)/C=C/c1ccccc1	-6%	7.9µM*	-20%	?	-5%	-10%
C[N+](C)(C)CCCCCCC(=O)/C=N/O	-3%	6%	15%	-3%	-2%	1.8µM*
N#C/C(=C\c1ccc(-c2ccc(Br)cc2)o1)C(=O)Nc1ccccc1O	-5%	-8%	-9%	-4%	-21%	.
